Screens deposited in PubChem BioAssay by The Scripps Research Institute Molecular Screening Center.
HTR5A inv ctr: HTR5A inverse agonism, opioid heterodimer counter-screen; P47898; HTR5A cell line, luminescence; 340,000 compounds, 0.083% hits; inhibition, % at 9.3 µM; in the data active = inhibition mostly above about 23%, no sharp cut-off; inactive = mostly below about 18%
OPRM1-OPRD1 ag: OPRM1-OPRD1 heterodimerization agonism. P35372+P41143. cells, luminescence. activation, % at 9.3 µM. 340,000 compounds, 0.3% hits; in the data active = activation above about 18%
Target sequence (P35372 whole entry, looked up): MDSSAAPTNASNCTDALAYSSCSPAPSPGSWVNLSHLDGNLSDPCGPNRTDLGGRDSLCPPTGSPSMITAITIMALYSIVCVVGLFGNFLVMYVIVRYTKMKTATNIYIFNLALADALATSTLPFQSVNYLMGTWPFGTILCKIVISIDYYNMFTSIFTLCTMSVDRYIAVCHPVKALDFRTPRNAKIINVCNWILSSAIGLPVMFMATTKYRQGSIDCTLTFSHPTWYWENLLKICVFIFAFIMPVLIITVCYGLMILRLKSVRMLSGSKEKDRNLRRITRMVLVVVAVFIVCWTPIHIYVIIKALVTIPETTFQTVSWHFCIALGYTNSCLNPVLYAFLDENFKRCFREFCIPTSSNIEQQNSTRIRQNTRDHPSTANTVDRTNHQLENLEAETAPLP
Target sequence (P41143 whole entry, looked up): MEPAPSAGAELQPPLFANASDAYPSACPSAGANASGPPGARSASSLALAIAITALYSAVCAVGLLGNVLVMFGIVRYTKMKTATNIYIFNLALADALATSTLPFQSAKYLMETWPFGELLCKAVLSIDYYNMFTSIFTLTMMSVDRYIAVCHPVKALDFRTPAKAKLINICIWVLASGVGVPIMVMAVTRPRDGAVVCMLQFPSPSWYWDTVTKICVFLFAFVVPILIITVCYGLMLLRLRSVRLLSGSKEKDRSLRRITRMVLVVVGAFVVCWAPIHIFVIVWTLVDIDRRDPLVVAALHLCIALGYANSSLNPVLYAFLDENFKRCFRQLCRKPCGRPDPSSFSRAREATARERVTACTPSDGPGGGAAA
HTR5A ag: counter-screen for OPRM1-OPRD1 agonists: human HTR5A agonism; 340,000 compounds, 0.61% hits; AID 504692; activation, % at 9.3 µM; HTR5A agonist assay, luminescence, cell-based; P47898; in the data active = activation mostly above about 9.5%, no sharp cut-off; inactive = mostly below about 7.6%
MOR-DOR inv ag: mu-delta opioid heterodimer inverse agonism | inhibition, % at 9.3 µM | P35372+P41143 | cell-based MOR-DOR heterodimer luminescence | 340,000 compounds, 0.21% hits; in the data active = inhibition above about 22%, passing the limit was not always enough
HTR2A ag: activates the mouse 5-HT2A serotonin receptor. P35363. CHO-K1 mHTR2A beta-arrestin complementation, luminescence; percent of 30 µM serotonin response. activation, % at 7.6 µM. 360,000 compounds, 0.66% hits. AID 624169;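 active = activation above a run cutoff, the mean activation of all tested compounds plus 3 SD, cut at about 14% in these data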
Numbers stand for hits; – = inactive; · = not tested or not shown. Compounds with a hit are over-represented: about 1.6% of the library has one in this group of screens.

SMILES	HTR5A inv ctr	OPRM1-OPRD1 ag	HTR5A ag	MOR-DOR inv ag	HTR2A ag
CCN(CCCNC(=O)C1CCN(S(=O)(=O)c2cnc[nH]2)CC1)c1cccc(C)c1	–	–	11	–	–
OC(c1cccc(Cl)c1)c1nc(-c2ccoc2)cs1 (stereo not drawn)	·	·	·	·	–
C[C@]12CCC(=O)C=C1CCC1C2CC[C@@]2(C)C1CCC21OCCO1 (stereo partly drawn)	–	–	–	–	–
O=C(COC(=O)c1cc(S(=O)(=O)NCc2ccccc2)ccc1O)NCc1ccccc1	–	–	–	–	–
O=C1CN(C(=O)NCC(=O)N[C@@H](Cc2ccccc2)C(=O)O)c2ccccc2N1	–	–	–	–	–
COc1cc(C(=O)NNC(=O)c2cc(=O)[nH]c3ccccc23)cc(OC)c1OC	–	–	–	–	–
O=C(O/N=C1/CCCc2occc21)c1ccc(F)cc1	–	–	–	–	–
O=C(NC1CCCCCC1)C1CCCN(S(=O)(=O)c2cnc[nH]2)C1 (stereo not drawn)	–	–	–	–	23.6
COCCC(=O)Nc1ccc2c(c1)CN(C(=O)c1ccc(CSC)o1)CC2	–	–	11	–	–
Cc1ccc(NC(=O)CSc2nnc(Cn3c(=O)sc4ccccc43)n2C)cc1	–	–	–	–	–
CC(C)[C@H](NC(=O)[C@H](Cc1ccccc1)n1c(=O)[nH]c2ccccc2c1=O)C(=O)N1CCC[C@@H]1C(=O)O	–	–	–	–	–
Cc1cccc2c1NC(=O)C2=O	–	–	–	41.1	–
CCOc1cccc2sc(Nc3nc4ccc(NC(C)=O)cc4s3)nc12	–	–	–	–	–
FC(F)(F)c1cccc(NC(=S)N2CCN(c3cccc(C(F)(F)F)c3)CC2)c1	–	–	–	–	15
Cc1cc(OC(F)F)ccc1NC(=S)NCCc1ccccc1	–	–	–	–	–
CCOc1ccc(CN(C(=O)c2ccccn2)c2ccc(OC)c(Cl)c2)cc1	–	–	–	–	–
CCOc1ccc(CCNC(=O)c2ccc(F)c(S(=O)(=O)N3CCOCC3)c2)cc1OCC	–	–	11	–	–
O=C(CN(C1CCCCC1)S(=O)(=O)c1ccc(F)cc1)NCC1CCCO1 (stereo not drawn)	–	–	17	–	–
COc1ccc(C(C(=O)NC2CCCCC2)N(C(=O)CCl)c2ccc(Cl)cc2)cc1 (stereo not drawn)	–	89	66	–	–
CCN1CCN(C(CNS(=O)(=O)c2ccc(Br)cc2)c2cccnc2)CC1 (stereo not drawn)	–	–	12	–	–
COc1ccc(/C=C2\CCc3ccccc3C2=O)cc1O	–	–	–	–	–
Cc1ccc2c(c1C)C(=O)C(=O)N2	–	–	–	–	–
O=C(O)c1ccccc1NS(=O)(=O)c1ccc(NN=Cc2cccc(Cl)c2)c([N+](=O)[O-])c1	–	–	–	–	–
COc1ccc(Nc2nc(Nc3ccc(OC)cc3)nc(SC3=NCCS3)n2)cc1	–	–	9.8	–	–
CCCn1c(SC(C(=O)Nc2cccc(OC)c2)c2ccccc2)nc2ccccc2c1=O (stereo not drawn)	–	–	13	–	–
SMILES	HTR5A inv ctr	OPRM1-OPRD1 ag	HTR5A ag	MOR-DOR inv ag	HTR2A ag
O=C1C(SCCO)=C(SCCO)C(=O)c2ccccc21	40.8	–	–	–	–
O=C(CSC1=NCCS1)c1ccc(Cl)cc1	–	–	11	–	–
CC1CCCCN1C(=O)C(=O)c1cn(CC(=O)N2CCCCCC2)c2ccccc12 (stereo not drawn)	–	–	–	–	–
NC(=O)CC(NC(=O)c1ccccc1)c1ccc(NCc2ccccn2)c([N+](=O)[O-])c1 (stereo not drawn)	–	–	–	–	–
CCCc1nc2ccc(NC(C)=O)cc2c(=O)n1Cc1ccc(Cl)cc1	–	–	10	–	–
COc1ccc(-c2cc(C(=O)NC(C)c3ccccn3)c3ccccc3n2)cc1OC (stereo not drawn)	–	–	–	–	20
COc1ccc(N2C(=O)CCC(C(=O)N3CCCCC3)C2c2ccc(F)cc2)cc1 (stereo not drawn)	–	–	–	–	–
Cc1ccc2c(c1)c1nnc(SCC(=O)Nc3ccc(N(C)C)cc3)nc1n2CC(=O)O	–	–	13	–	–
N#CCCNS(=O)(=O)c1ccc(C(=O)OCC2CCCCC2)cc1	–	–	12	–	–
CC(C)(C)NC(=O)CC1C[C@H](C(=O)N2CCOCC2)[C@@]2(CCC3CCCC3)c3[nH]c4ccccc4c3CCN2C1=O (stereo partly drawn)	–	–	8.6	–	–
COc1cc(NC(=O)c2cccc3c2C(=O)N(C2CCCCC2)C3)cc(OC)c1OC	–	–	11	–	–
Cc1nc(CN(C)C(=O)c2cc(COc3ccc4ncccc4c3)on2)cs1	–	–	–	–	–
N#Cc1ccc(C(=O)Nc2cccc3ccccc23)c(F)c1	–	–	–	–	–
CCc1ccc(NC(=O)C2CCCN(S(=O)(=O)c3cnc[nH]3)C2)cc1 (stereo not drawn)	–	–	–	–	–
O=C(NC1CC1)c1cccc(NC(=O)c2cn3ccccc3n2)c1	–	–	13.0	–	–
Cc1ccc(C(O)c2ncc(-c3ccc(F)cc3)[nH]2)cc1F (stereo not drawn)	·	·	·	·	–
Cc1cc(C(C)(C)C)ccc1NC(=O)CC(C)(C)CC(=O)O	·	·	·	·	–
O=C(NC1CCCCC1)C(c1cccnc1)N(C(=O)CCl)c1cccc(Cl)c1 (stereo not drawn)	–	35	36	–	–
O=C(COC(=O)COc1ccc(Cl)cc1Br)NC1CC1	–	–	–	–	–
CN(C)CCCN(C(=O)COc1ccccc1)c1nc2ccc(F)cc2s1	–	–	–	–	–
CCn1c(Cc2cccs2)nnc1SCC(=O)Nc1ccc(OC)c(OC)c1	–	–	9.7	–	–
Cc1nc(C(F)(F)F)c(C(=O)N=CN(C)C)s1	–	–	–	–	–
O=[N+]([O-])c1ccccc1S(=O)(=O)Nc1ccc2c(c1)OCCO2	–	–	–	–	–
CCOCCCNc1nc2c(C)cccn2c(=O)c1/C=C1\SC(=S)N(CC(C)C)C1=O	–	–	–	–	–
O=C1CN=C(Nc2ccccc2Cl)N1Cc1ccc2c(c1)OCO2	–	–	–	–	–
SMILES	HTR5A inv ctr	OPRM1-OPRD1 ag	HTR5A ag	MOR-DOR inv ag	HTR2A ag
C/C(=N/NC(=O)CN1CCN(S(=O)(=O)c2ccc(C)cc2)CC1)c1cccc(O)c1	–	–	–	–	–
O=S(=O)(/N=C(/Nc1cccnc1)c1ccccc1)c1ccc(F)cc1F	–	–	14	–	–
CS(=O)(=O)ON=C1CCN(S(=O)(=O)c2ccccc2)CC1	–	–	–	–	–
Cc1c(NC(=O)/C(C#N)=C/c2ccc(-c3ccccc3Cl)o2)c(=O)n(-c2ccccc2)n1C	–	–	12	–	–
Cc1ccc(-c2nc3ncccn3c2Nc2ccc3c(c2)OCCO3)cc1	–	–	10	–	–
Nc1cc2nsnc2cc1Br	–	32	13	–	–
COc1ccc(OC)c(NC(=O)COC(=O)COc2ccc(Nc3ccccc3)cc2)c1	–	–	–	–	–
Nc1c(Cl)ncnc1NCC(O)CO (stereo not drawn)	–	–	–	–	–
CCn1c(C)cc2c(c1=O)C(c1ccc3c(c1)OCO3)C(C#N)=C(N)O2 (stereo not drawn)	–	–	–	–	15
COc1cccc2c1C(CO)N1C(C#N)C3CC(C(=O)O)C(C1C2)N3C (stereo not drawn)	–	–	–	–	–
CCc1nnc(NC(=O)c2nc(S(=O)(=O)Cc3cccc(C)c3)ncc2Cl)s1	–	–	9.1	–	–
